Assay results reported in PubChem BioAssay.
Active and inactive are the calls of the source.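 The calls were made as follows, unless noted: active = fluorescence slope after compound addition differing from the mean of all screened samples at 99.7% confidence, in either direction; inactive = the rest.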

What was measured:
[1] = inhibitors of TNFa-induced NFkB p65 translocation, primary screen, imaging, HUVEC, MLSMR starter and 10KST1 sets (AID 438;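 active = inhibition above 20% together with a positive visual image hit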;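 also: compound added about 3h40 before a 20 min TNFalpha stimulation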;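 as to inhibition: signal is the nuclear over cytoplasmic p65 intensity ratio per well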); conditions: HUVEC TNFa-induced p65 nuclear translocation; cell count: measured here: nuclei count (cytotoxicity indicator), at 2.08 µM; inhibition: at 2 µM, stronger effect = higher value, 0% TNFa-plus-vehicle, 100% no-TNFa wells
[2] = inhibitors of mutant huntingtin aggregation, primary screen, imaging, exon1htt(103Q)mCFP cells, high-content imaging (AID 483;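 active = visual image review flags a hit and inhibition of aggregation exceeds 20%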;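 also: compound exposure lasted 3 days before fixation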;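 as to nuclei count: percent of the per-plate median nuclei count of sample wells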); conditions: exon1htt(103Q)mCFP cell line, aggregate imaging, at 2 µM; inhibition of aggregation: stronger effect = higher value; nuclei count: measured here: cell count, toxicity
[3] = inhibitors of E-selectin induction by TNFa, primary screen, imaging, HUVEC, immunofluorescence, MLSMR starter and 10KST1 sets (AID 487;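 active = visually confirmed hit in the image check and inhibition above 20%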;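 as to inhibition: signal is fraction of cell area covered by stained E-selectin grains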;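 as to nuclei count: 100% = median nuclei count of all wells on the same plate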); conditions: HUVEC TNFalpha-induced E-selectin immunofluorescence imaging, at 2 µM; inhibition: stronger effect = higher value; nuclei count: measured here: cell number, toxicity
[4] = target: Voltage-gated potassium channel subunit beta-2 (Rattus norvegicus) (UniProt P62483); experiment: KvBeta enzyme negative modulators, primary screen, biochemical, NADPH fluorescence (AID 622;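 active = fluorescence slope higher than the sample average by over 3 SD, cut at about -0.22 in these data, passing the limit was not always enough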;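 also: slope of raw intensity against log time taken from 70 to 1610 s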); conditions: recombinant KvBeta, 4-cyanobenzaldehyde reduction, at 10 µM, stronger effect = higher value
[5] = target: Voltage-gated potassium channel subunit beta-2 (Rattus norvegicus) (UniProt P62483); experiment: KvBeta positive modulators, primary screen, biochemical, NADPH fluorescence (AID 623;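 active = NADPH fluorescence slope more negative than the mean of all samples by about 3 SD, 99.7% confidence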;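 also: fluorescence intensity change per second fitted from 20 to 320 s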); conditions: Recombinant KvBeta, NADPH fluorescence decrease slope, 10 min; at 10 µM; stronger effect = lower value
[6] = target: Alpha-2C adrenergic receptor (Homo sapiens) (UniProt P18825); experiment: modulators of alpha2C/GIRK thallium flux, primary screen, cell-based, HEK293 alpha2C/GIRK1/2 (AID 624); conditions: thallium flux BTC fluorescence, at 10 µM, actives lie on both sides;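 also: slope of fluorescence ratio to pre-addition baseline per second over 15 to 24 s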
[7] = inhibitors of Sendai virus-induced IRF3 signaling, primary screen, TLR/RLR signaling modifier project, cell-based, Sendai virus stimulus, luciferase, 10K MLSCN set (AID 602276;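 active = inhibition at or above 50% at 10 µM; inactive = inhibition below 50%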;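 also: firefly luciferase from ISG56 promoter only with Renilla not read in this screen; 0% = Sendai virus plus DMSO and 100% = medium plus DMSO without virus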); conditions: HEK293 RL24 IRF3 luciferase reporter, at 10 µM, stronger effect = higher value
[8] = inhibitors of poly I:C-induced TLR3 signaling, primary screen, cell-based, poly I:C stimulus, luciferase, 10K MLSCN set (AID 602277;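 active = inhibition of the reporter signal at or above 50%; inactive = inhibition below 50%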); conditions: HEK293-TLR3 RL24 IRF3 luciferase reporter, at 10 µM, stronger effect = higher value

Chain of Alpha-2C adrenergic receptor (Homo sapiens) (P18825 whole entry, looked up): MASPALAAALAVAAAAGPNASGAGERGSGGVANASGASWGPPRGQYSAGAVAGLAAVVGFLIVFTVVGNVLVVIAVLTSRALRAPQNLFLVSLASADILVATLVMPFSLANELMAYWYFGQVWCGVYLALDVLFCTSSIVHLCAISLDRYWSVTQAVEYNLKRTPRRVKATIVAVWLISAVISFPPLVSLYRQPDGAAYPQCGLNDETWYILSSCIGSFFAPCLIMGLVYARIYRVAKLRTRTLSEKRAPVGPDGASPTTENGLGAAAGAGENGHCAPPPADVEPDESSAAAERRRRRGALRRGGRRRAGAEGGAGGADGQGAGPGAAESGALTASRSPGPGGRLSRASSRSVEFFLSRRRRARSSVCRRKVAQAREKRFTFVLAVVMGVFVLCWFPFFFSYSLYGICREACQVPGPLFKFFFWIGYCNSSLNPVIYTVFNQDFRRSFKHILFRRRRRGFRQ
Chain of Voltage-gated potassium channel subunit beta-2 (Rattus norvegicus) (P62483 whole entry, looked up): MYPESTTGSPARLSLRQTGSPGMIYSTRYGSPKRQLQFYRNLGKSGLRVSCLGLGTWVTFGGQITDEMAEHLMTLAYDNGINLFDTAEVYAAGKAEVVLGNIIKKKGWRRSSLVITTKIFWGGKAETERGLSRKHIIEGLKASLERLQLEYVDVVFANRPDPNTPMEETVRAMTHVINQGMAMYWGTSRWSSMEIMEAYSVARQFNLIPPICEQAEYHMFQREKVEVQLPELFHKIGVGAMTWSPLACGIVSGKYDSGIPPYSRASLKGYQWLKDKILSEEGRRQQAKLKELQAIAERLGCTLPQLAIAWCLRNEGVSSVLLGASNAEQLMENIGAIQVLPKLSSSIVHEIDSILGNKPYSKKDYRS

| Compound | cell count [1] | inhibition [1] | inhibition of aggregation [2] | nuclei count [2] [%] | inhibition [3] | nuclei count [3] [%] | fluorescence slope [4] | NADPH fluorescence slope [5] | slope [6] | inhibition [7] | inhibition [8] |
| --- | --- | --- | --- | --- | --- | --- | --- | --- | --- | --- | --- |
| COc1cc(C(=O)N2CCC(NC(=O)C(Cc3ccc(C)cc3)NC(C)=O)CC2)cc(OC)c1OC (centres undefined) | 666 | -6.1% (inactive) | 22.1% (inactive) | 56.4 | 5.2% (inactive) | 127 | -0.478 (inactive) | -4.4e-05 (inactive) | 0.00562 (inactive) | 1.73% (inactive) | 24.4% (inactive) |
| CCOC(=O)C1CCN(C(=O)COc2ccc(S(=O)(=O)NC(C)C)cc2Cl)CC1 | 718 | 1.5% (inactive) | 9% (inactive) | 109 | -3.9% (inactive) | 97.5 | -0.46 (inactive) | -1.1e-05 (inactive) | 0.00357 (inactive) | 12% (inactive) | 9.55% (inactive) |
| O=C(CCCCn1c(=O)c2ccccc2n(Cc2ccc(Cl)cc2)c1=O)NCc1ccco1 | 613 | -7.3% (inactive) | -8.5% (inactive) | 81.8 | -95.8% (inactive) | 110 | -0.466 (inactive) | -1.3e-05 (inactive) | 0.00636 (inactive) | 45.2% (inactive) | 33.2% (inactive) |
| COc1cc(-n2nc(C)c3c2OC(N)=C(C#N)C3c2ccccc2)c(Cl)c(Br)c1O (centres undefined) | 490 | -1.6% (inactive) | 2.1% (inactive) | 71.4 | -8.7% (inactive) | 108 | -0.397 (inactive) | -3.5e-05 (inactive) | 0.00309 (inactive) | 18.2% (inactive) | 14.7% (inactive) |
| Cc1ccc(C)c(N2CCN(C(=O)CCCn3c(=S)[nH]c4cc5c(cc4c3=O)OCO5)CC2)c1 | 494 | 2.5% (inactive) | -3.8% (inactive) | 109 | -37.7% (inactive) | 114 | -0.433 (inactive) | 1.2e-05 (inactive) | 0.00641 (inactive) | 0.122% (inactive) | 17.7% (inactive) |
| c1ccn2c(SCc3ccc4c(c3)OCCO4)nnc2c1 | 793 | -10.5% (inactive) | 11.4% (inactive) | 88.9 | -56.4% (inactive) | 117 | -0.583 (inactive) | 5.1e-06 (inactive) | 0.00773 (inactive) | -29.2% (inactive) | -95% (inactive) |
| Cc1ccc(-n2ncc3c(=O)[nH]c(SC(C)C)nc32)cc1 | 716 | -23.9% (inactive) | 2.6% (inactive) | 82.4 | -18.4% (inactive) | 126 | -0.455 (inactive) | -4.4e-06 (inactive) | 0.0066 (inactive) | 7.08% (inactive) | 21.6% (inactive) |
| Cc1ccccc1-n1nnc2c(=O)oc3ccccc3c21 | 345 | -1.6% (inactive) | 20.9% (inactive) | 98.5 | -83% (inactive) | 96.8 | -0.347 (inactive) | -3.7e-05 (inactive) | 0.00409 (inactive) | 12.8% (inactive) | 26.7% (inactive) |
| O=C(Nc1ncc(Cc2ccccc2)s1)C1CCCO1 (centres undefined) | 455 | -3.3% (inactive) | 11% (inactive) | 109 | -1.5% (inactive) | 96.3 | -0.563 (inactive) | -1.3e-05 (inactive) | 0.00728 (inactive) | -58.5% (inactive) | -150% (inactive) |
| O=C(Nc1nonc1NC(=O)C1CCCCC1)C1CCCCC1 | 396 | 10.2% (inactive) | -7.6% (inactive) | 108 | -71.5% (inactive) | 127 | -0.473 (inactive) | 3.9e-06 (inactive) | 0.00459 (inactive) | 13.6% (inactive) | 22.8% (inactive) |
| CCc1ccc(NC(=O)CSc2nnc(Cc3cccn3C)n2-c2ccc(OC)cc2)cc1 | 891 | 7.4% (inactive) | -2.2% (inactive) | 111 | -54.1% (inactive) | 117 | -0.609 (inactive) | 1.4e-05 (inactive) | 0.00529 (inactive) | 20.1% (inactive) | 23.6% (inactive) |
| Fc1cccc(Cl)c1Cn1nnc2c(NCc3ccccn3)ncnc21 | 716 | -10.5% (inactive) | 15.5% (inactive) | 120 | -26.6% (inactive) | 108 | -0.514 (inactive) | -6.7e-05 (inactive) | 0.0046 (inactive) | 6.08% (inactive) | 9.56% (inactive) |
| O=C(CSc1nnnn1-c1ccc2c(c1)OCO2)NCc1cccs1 | 240 | 4.8% (inactive) | 2.8% (inactive) | 90.3 | -66.6% (inactive) | 98.8 | -0.447 (inactive) | 9.8e-06 (inactive) | 0.00659 (inactive) | 33.3% (inactive) | -10.4% (inactive) |
| CCn1cc(S(=O)(=O)CC(=O)Nc2ccc(OC)cc2)c2ccccc21 | 624 | -2.4% (inactive) | 7% (inactive) | 82.1 | -16.8% (inactive) | 115 | -0.528 (inactive) | -4.7e-05 (inactive) | 0.00751 (inactive) | 7.03% (inactive) | 16.6% (inactive) |
